Test results as given in PubChem BioAssay AID1053184 (Broad Institute, 2014).
Measured potencies and affinities stand elsewhere. Unmarked numbers belong to inactive results.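 Rule for the calls: active = cell killing, with a fitted half-maximal concentration at or below twice the top valid dose tested; inconclusive = flat curve between 30% and 70% signal loss, or poor fit; inactive = effect in the rising direction, plus the rest.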

Experiment: A549 cell viability loss – cherry-picked samples, cytotoxicity control, dose response (AID 1053184)
Conditions: CellTiter-Glo ATP luminescence, 72 h; series mostly up to 26 µM; activity change, negative = cytotoxicity: at the top concentration

Structure (SMILES) | activity change, negative = cytotoxicity
COc1cc(CN2C[C@@H]3N[C@H](C2)C3c2ccc(-c3ccc(C#N)cc3)cc2)cc(OC)c1 (stereo partly specified) | -1.52%
C/C=C/c1ccc([C@H]2[C@@H](CO)N3C(=O)CN(Cc4ccc(F)cc4)C[C@@H]23)cc1 | -10.1%
O=S(=O)(c1ccc(F)cc1)N1C[C@@H]2N[C@H](C1)C2c1ccc(/C=C/c2ccccc2)cc1 (stereo partly specified) | -0.414%
C[C@H]1CNC(=O)[C@@H](Cc2ccc(C(F)(F)F)cc2)CCn2nncc2COC1 | -8.09%
COc1cccc(-c2cccc(-c3nc(C(=O)Nc4ccc(-c5ccccc5)cc4)cc4c3[C@@H](CCO)N(S(=O)C(C)(C)C)C4)c2)c1 (stereo partly specified) | -4.67%
N#Cc1cccc(-c2ccc(C3[C@@H]4CN(C(=O)Nc5ccc(C(F)(F)F)cc5)C[C@H]3N4)cc2)c1 (stereo partly specified) | -9.18%
COc1ccc2c3c(n(C)c2c1)[C@@H](CO)N(CC1CC1)CC31CN(C(=O)c2ccc3c(c2)OCO3)C1 | -1%
CNC[C@@H]1Oc2cc(C#Cc3ccccc3OC)ccc2S(=O)(=O)N([C@H](C)CO)C[C@H]1C | 1.42%
CO[C@@H](CN(C)Cc1cc(F)ccc1F)[C@@H](C)CN(C(=O)Nc1ccc(C(F)(F)F)cc1)[C@H](C)CO | -8.77%
CN(C)C(=O)c1cccc(-c2ccc(C3[C@@H]4CN(Cc5ccccc5F)C[C@H]3N4)cc2)c1 (stereo partly specified) | 0.186% [at 23.5 µM]
C[C@H](CO)N1C[C@H](C)[C@@H](CN(C)Cc2ccccc2)Oc2c(NC(=O)Cc3cn(C)c4ccccc34)cccc2C1=O | -2.15%
